Screens from PubChem BioAssay.
Compounds with a hit are over-represented: about 2.2% of the library has one in this group of screens.
HGIII-sPLA2 inh: human group III sPLA2 inhibitors, primary screen, biochemical, QFRET, BODIPY PC-A2 liposome substrate | actives 0.56% (n = 370,000) | inhibition, % at 12.2 µM | QFRET BODIPY PC-A2 liposome hydrolysis, fluorescence | Group 3 secretory phospholipase A2 (Homo sapiens), Q9NZ20;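 active means inhibition above mean plus 3 SD of compounds lying within the high and low control bounds, cut at about 19% in these data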;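 further: 0% = median of test compound wells and 100% = no enzyme DMSO wells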
MOR-DOR ag: agonists of OPRM1-OPRD1 heterodimerization, primary screen, cell-based, luminescence; Mu-type opioid receptor (Homo sapiens) + Delta-type opioid receptor (Homo sapiens), …; cells; activation, % at 9.3 µM; actives 0.3% (n = 340,000); AID 504326, 2011; in the data active means activation above about 18%;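 further: 0% = vehicle-treated cells and 100% = reference agonist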
m5-HT2A agonist: mouse Htr2a agonists via beta-arrestin recruitment, primary screen, cell-based, luminescence. 5-hydroxytryptamine receptor 2A (Mus musculus), P35363. CHO-K1 mHTR2A beta-arrestin complementation; percent of 30 µM serotonin response. activation, % at 7.6 µM. actives 0.66% (n = 360,000). AID 624169, 2012;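 active means activation above a run cutoff, the mean activation of all tested compounds plus 3 SD, cut at about 14% in these data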;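 further: 0% = plate median of compound wells and 100% = 30 µM serotonin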
OPRM1-OPRD1 inv: inverse agonists of MOR-DOR heterodimerization, primary screen, cell-based, luminescence; cell-based MOR-DOR heterodimer luminescence, inverse agonism; actives 0.21% (n = 340,000); inhibition, % at 9.3 µM; AID 504357, 2011; in the data active means inhibition above about 22%, passing the limit was not always enough;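 further: 0% = cells with DMSO and 100% = wells without cells with DMSO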
HTR5A inv ctr: HTR5A inverse agonists in luminescence cell assay, primary screen, counter-screen for OPRM1-OPRD1 heterodimer inverse agonist project, full-deck HTS | 5-hydroxytryptamine receptor 5A (Homo sapiens), P47898 | HTR5A cell line, inverse agonism | inhibition, % at 9.3 µM | actives 0.083% (n = 340,000); in the data active means inhibition mostly above about 23%, no sharp cut-off; inactive means mostly below about 18%;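 further: 0% = cells with DMSO and 100% = no-cell wells with DMSO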
HTR5A ag ctr: HTR5A agonists in luminescence cell assay, primary screen, counter-screen for OPRM1-OPRD1 heterodimer agonist project, full-deck HTS | activation, % at 9.3 µM | actives 0.61% (n = 340,000) | 5-hydroxytryptamine receptor 5A (Homo sapiens), P47898 | cell-based | AID 504692, 2011; in the data active means activation mostly above about 9.5%, no sharp cut-off; inactive means mostly below about 7.6%;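 further: 0% = cells with vehicle only and 100% = reference agonist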
MOR ag counter: OPRM1 agonists via beta-arrestin recruitment, confirmation, counter-screen for mouse HTR2A agonist project, cell-based, luminescence, single concentration. activation, % at 9.3 µM. U2OS OPRM1 beta-arrestin PathHunter; DMSO 0%, DAMGO 9.3 µM 100%. shares compounds with m5-HT2A agonist. actives 5.3% (n = 2,300);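 active means mean activation above the mean of DMSO-only wells plus 3 SD, cut at about 0.5% in these data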
Target sequence (P35372 whole entry, looked up): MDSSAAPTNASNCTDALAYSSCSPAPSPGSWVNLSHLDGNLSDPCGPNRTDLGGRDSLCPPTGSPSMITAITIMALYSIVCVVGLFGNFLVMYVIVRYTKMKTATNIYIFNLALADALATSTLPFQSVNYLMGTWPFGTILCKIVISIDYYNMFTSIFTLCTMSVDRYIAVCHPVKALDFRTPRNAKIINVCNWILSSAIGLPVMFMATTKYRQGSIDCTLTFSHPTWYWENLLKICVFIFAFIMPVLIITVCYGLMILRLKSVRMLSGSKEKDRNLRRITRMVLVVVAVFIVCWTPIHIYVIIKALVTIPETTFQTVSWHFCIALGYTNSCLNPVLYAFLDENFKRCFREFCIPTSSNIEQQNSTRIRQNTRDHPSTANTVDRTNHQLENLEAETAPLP
HTR2A ag conf: mouse HTR2A agonists, beta-arrestin recruitment, confirmation, cell-based, luminescence, CHO-K1 PathHunter, triplicate | shares compounds with m5-HT2A agonist | DMSO 0%, 30 µM serotonin 100% | activation, % at 7.6 µM | actives 19% (n = 2,300) | AID 624381, 2012;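 active means mean activation across triplicates above the hit threshold derived in the original primary screen, cut at about 15% in these data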
Numbers without * were called inactive; · = not tested or not shown.

SMILES	HGIII-sPLA2 inh	MOR-DOR ag	m5-HT2A agonist	OPRM1-OPRD1 inv	HTR5A inv ctr	HTR5A ag ctr	MOR ag counter	HTR2A ag conf
COC(=O)/C(=C/N(C)C)C(=O)N1CCN(c2ccc(Cl)c(Cl)c2)CC1	-1	-2	18*	12	-11	4	0	0
Cc1ccc(NC(=O)CSc2nc3ccccc3c(=O)n2CCCN2CCCCC2)cc1C	-18	2	16*	-11	14	-2	0	12
C[C@H](O)[C@@H]1C(=O)N2CCc3c([nH]c4cccc(-c5ccccc5)c34)[C@@H]2C[C@@H]1N(C)C(=O)Nc1ccccc1	-13	·	·	·	·	·	·	·
Cc1nc2c(-c3ccccc3)c(C)[nH]n2c(=O)c1Cc1ccccc1	-3	·	59*	·	·	·	-1	33*
C[C@@H]1CN([C@H](C)CO)C(=O)c2cc(NS(=O)(=O)c3ccc(F)cc3)ccc2O[C@@H]1CN(C)Cc1ccc(Cl)c(Cl)c1	-64	4	21*	-16	-12	3	0	7
CCOc1ccc(CN2CCN(C(=O)c3ccco3)CC2)cc1	2	0	24*	0	-2	1	0	130*
CCC(C(=O)O)n1cnc2scc(-c3ccc(C)c(C)c3)c2c1=O (stereo not given)	0	-2	24*	10	4	-1	0	-2
COc1ccc(C2=Nc3ccc(C)cc3C(c3ccccc3)N2CC(=O)NN)cc1 (stereo not given)	-4	0	-5	0	8	-3	·	·
Brc1ccc(CN2CCN(c3ccccn3)CC2)s1	0	0	30*	-1	10	-1	0	98*
Cc1c(C(=O)NCc2ccccn2)sc(=O)n1Cc1ccc(-c2ccccc2)cc1	-15	·	25*	·	·	·	-1	-4
COc1ccc(C2/C(=C(/O)c3ccc4c(c3)CC(C)O4)C(=O)C(=O)N2CCCn2ccnc2)cc1 (stereo not given)	-3	-4	-3	18	-4	0	·	·
Cc1ccnc(NS(=O)(=O)c2ccc(NC(=O)c3snnc3C)cc2)n1	-10	-3	15*	13	0	2	-1	0
COC(=O)[C@]12C[C@H](CC(=O)NCc3cccs3)C(=O)N(Cc3ccc(Cl)cc3Cl)C1=C[C@H](C(C)C)O[C@@H]2C1CC1	-16	·	·	·	·	·	·	·
COc1cccc(CNC(=O)Cn2c(-c3ccccc3)cc(C(C)=O)c2C)c1	7	·	·	·	·	·	·	·
CCc1ccc(OC(C)C(=O)N(Cc2ccco2)C2CCS(=O)(=O)C2)cc1 (stereo not given)	-5	0	23*	0	-11	3	-1	-5
N[C@H](C(=O)Nc1ccc(Cl)cc1C(=O)c1ccc[nH]1)c1ccccc1	10	·	·	·	·	·	·	·
O=C(Nc1ccccc1)N1CCN(c2nc3ccccc3s2)CC1	3	1	27*	-5	7	3	0	0
O=C(NCc1cccc(Cl)c1)O[C@H]1CC[C@@]23CCCN2C(=O)CCC[C@H]3C1	-3	·	·	·	·	·	·	·
CCCN1CNc2c(c(=O)[nH]c(=S)n2CCc2c(Cl)cccc2Cl)C1	4	·	·	·	·	·	·	·
CN(Cc1ccccc1)S(=O)(=O)c1cccc(C(=O)OCC2CCCCC2)c1	2	·	·	·	·	·	·	·
CNC(=O)C(=O)NCC1CCCN1S(=O)(=O)c1cccs1 (stereo not given)	-5	-1	3	6	5	-2	·	·
CCC1(C2=CCCCC2)C(=O)NC(=S)N=C1N (stereo not given)	-3	-3	-2	17	17	-5	·	·
COc1ccccc1N1CCN(C(=O)c2ccc3c(c2)nc(C)n3-c2cc(OC)c(OC)c(OC)c2)CC1	-5	·	·	·	·	·	·	·
CCOC(=O)N1CCN(c2ccc(Cl)c(Cl)c2)CC1	0	1	3	-3	-25	8	·	·
CCCc1cc(=O)[nH]c(SCC(=O)N2c3ccccc3CC2C)n1 (stereo not given)	-6	1	14*	-3	-8	3	0	-4
SMILES	HGIII-sPLA2 inh	MOR-DOR ag	m5-HT2A agonist	OPRM1-OPRD1 inv	HTR5A inv ctr	HTR5A ag ctr	MOR ag counter	HTR2A ag conf
Cc1ccc2c(c1)CCCN2S(=O)(=O)c1cccc(C(=O)Nc2ccccc2C(=O)O)c1	-50	2	15*	-9	-17	5	-1	13
CCOC(=O)c1ccc(NC(=O)CCc2nnc3ccc(N4CCCC4)nn23)cc1	6	-1	24*	7	-24	6	-1	-3
Cc1ccc(-n2c(C)nnc2SCC(=O)N(C)c2c(N)n(Cc3ccccc3)c(=O)[nH]c2=O)cc1	2	-4	17*	17	18	-7	0	-2
CC(=O)c1sc(NC(=O)c2cc(S(=O)(=O)N3CCOCC3)ccc2F)nc1C	0	-1	15*	6	30	-12	-1	-1
Cc1ccc(CNC(=O)c2ccc(N3CCC4(CC3)CC(c3cccc(Br)c3)=NO4)c([N+](=O)[O-])c2)cc1	5	-2	14*	12	-7	-4	-1	0
COc1ccc(-c2cccc3[nH]c4c(c23)CCN2C(=O)[C@H]3[C@H](C)ON(C)[C@H]3C[C@@H]42)cc1	-13	·	·	·	·	·	·	·
CC(C)c1nnc(NC(=O)CCC(=O)Nc2ccc(Cl)cc2)s1	3	-2	-4	11	3	2	·	·
CCCC1CCC2(CCCN2CCOC(=S)NCc2cccc(C)c2)CC1 (stereo not given)	-5	·	·	·	·	·	·	·
CCN1CCN(CC(O)COc2ccc(C(C)=O)cc2)CC1 (stereo not given)	4	-1	-3	7	4	-1	·	·
CC(=O)N1CCC(N2CCN(c3ccccc3F)CC2)CC1	-8	0	26*	2	-16	2	0	64*
Nc1nc(CN2CCN(c3ccccc3)CC2)nc(N2CCCc3ccccc32)n1	-9	-1	28*	4	6	-2	0	71*
O=C(CSc1nnc(-c2ccc(Cl)cc2)n1Cc1ccco1)Nc1ccc(S(=O)(=O)Nc2nccs2)cc1	-10	·	·	·	·	·	·	·
CN(C)CCCN(C(=O)c1ccc(S(=O)(=O)N2CCc3ccccc32)cc1)c1nc2ccc(Cl)cc2s1	-2	18	-5	-95	-24	2	·	·
CN(C(=O)COC(=O)c1cncc(Br)c1)C1CCCCC1	10	-2	19*	12	5	-1	0	0
